Results as given in PubChem BioAssay AID602252 (Broad Institute, 2012).
Out of some 300,000 compounds screened, about 2,700 (0.9%) were called active.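 Rule for the calls: active = mean inhibition of at least 30% with at least half of replicates also reaching 30%; inconclusive = no clear call, values can overlap the other calls; inactive = the rest.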 For the sample, actives were picked, then their nearest neighbours and some compounds at random.

The compounds below were run against Golgi-associated PDZ and coiled-coil motif-containing protein (Homo sapiens) (UniProt Q9HD26) (assay: untagged CAL PDZ binding inhibitors, primary screen, biochemical, fluorescence polarization, HTS (AID 602252;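 note: 0% = DMSO neutral control and 100% = excess unlabeled competitor peptide PRC23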)). Conditions: purified CAL PDZ, TMR-peptide fluorescence polarization, 1 h; at 24.9 µM; hits give high values.
`O=C1C=CN2CCCC2CC1` (stereo not given) was tested, and the inhibition was -1.74% (inactive).
`COc1cccc(NC(=O)C(=O)c2cn(CC(=O)N3CCOCC3)c3ccccc23)c1` was tested, and the inhibition was -2.58% (inactive).
For `COc1cc(OC)cc(-c2sc3ccc(OC)cc3c2-c2ccc3cc[nH]c3c2)c1`, the inhibition was -4.97% (inactive).
`O=C(Cn1cnc2c(OCc3ccccc3)ncnc21)NCc1nc2ccccc2[nH]1` was tested, and the inhibition was 9.79% (inactive).
With `CN(C(=O)CSc1nnc(Nc2ccccc2)s1)C1CCS(=O)(=O)C1` (stereo not given) the inhibition was -5.88% (inactive).
With `COc1ccc(C)cc1NC(=O)Nc1ccccc1SC` the inhibition was -2.98% (inactive).
In the case of `CN1CCN(C(=O)c2ccc(-c3ccc(Br)cc3)o2)CC1`, the inhibition is reported as -4.62% (inactive).
`Cc1ccc2nc(C)cc(N/N=C/c3ccc(F)cc3)c2c1` was tested, and the inhibition was -0.859% (inactive).
With `COc1ccc(/C=C2\SC(=N)N(c3ccc(F)cc3)C2=O)cc1` the inhibition was -1.62% (inactive).
In the case of `O=c1oc2ccccc2c(=O)c2ccccc12`, the inhibition is reported as 39.9% (active).
With `OCCC1CN(Cc2ccc3nsnc3c2)CCN1C1CCCC1` (stereo not given) the inhibition was 2.19% (inactive).
In the case of `C=CC[C@@H](CC(=O)N[C@@H](CO)Cc1ccccc1)C(=O)NCCOC(=O)[C@@H](CC=C)CC(=O)OC(C)(C)C`, the inhibition is reported as -4.88% (inactive).
In the case of `COc1ccccc1CNC(=O)C1CCN(S(=O)(=O)c2ccc3c(c2)OCCO3)CC1`, the inhibition is reported as 80.2% (active).
In the case of `O=C(NCc1ccccc1)c1cccc(NC(=O)C2CCCCC2)c1`, the inhibition is reported as -1.61% (inactive).
For `Cc1ccc(NC(=O)CCC(=O)N2CCC(c3ccccc3)=N2)cc1S(=O)(=O)N1CCCCC1`, the inhibition was -3.11% (inactive).
For `C=CCOc1ccc(/C=C2/C(=O)ON=C2C)cc1OCC`, the inhibition was -3% (inactive).
For `CC(C)N(C(=O)[C@H]1C[C@H](CC(=O)NCCC2=CCCCC2)C(=O)N2CCc3c([nH]c4cc(CCC(=O)N(C)C)ccc34)[C@]12C)C(C)C`, the inhibition was -1.76% (inactive).
In the case of `O=C(CSc1nnc(CNC(=O)c2ccc(F)cc2)o1)Nc1ccc2c(c1)OCO2`, the inhibition is reported as 74.1% (active).
With `Cc1cn(C2CC(O)C(CO)O2)c(=O)n(CCCc2ccccc2)c1=O` (stereo not given) the inhibition was -2.38% (inactive).
With `CSCCC1NC(=O)N(CC(=O)Nc2cccc(S(=O)(=O)N3CCCCCC3)c2)C1=O` (stereo not given) the inhibition was -13.3% (inactive).
For `O=C(Nc1cccc(S(=O)(=O)N2CCCCC2)c1)c1cncc(Br)c1`, the inhibition was 0.772% (inactive).
In the case of `C=CCn1c(COc2ccccc2F)nnc1SCC(=O)N1CC(=O)Nc2ccccc21`, the inhibition is reported as 56% (active).
For `C=CC[C@@H](Cc1ccc(F)cc1)C(=O)OC[C@H]1CCCN1C(=O)[C@H](CC=C)CC(=O)N(CCO)Cc1ccccc1`, the inhibition was -2.32% (inactive).
With `Cc1cc(C(F)(F)F)n2ncc(-c3ccccc3)c2n1` the inhibition was 50.2% (active).
With `Cc1ccc(C(=O)Nc2ccc3c(c2)OCCO3)cc1S(=O)(=O)N1CCOCC1` the inhibition was -4.3% (inactive).
With `CCn1c(SCC(=O)Nc2ccc3c(c2)OCCO3)nnc1-c1ccncc1` the inhibition was -1.31% (inactive).
With `COc1ccc(CC(=O)NC(C)c2ccc(Cl)c(Cl)c2)cc1S(=O)(=O)N1CCOCC1` (stereo not given) the inhibition was -1.91% (inactive).
In the case of `O=C(COc1ccc(/C=N/NC(=O)c2ccc(O)cc2)cc1)Nc1ccc([N+](=O)[O-])cc1`, the inhibition is reported as -1.35% (inactive).
For `COc1ccc(CNc2nc(NCc3ccc(OC)cc3)c3ncn(C4CCCC4)c3n2)cc1`, the inhibition was 2.25% (inactive).
`O=C(CCc1ccccc1)Nc1nn[nH]n1` was tested, and the inhibition was -4.68% (inactive).
With `Cc1[nH]n(-c2ccccc2)c(=O)c1N=Nc1ccccc1C(=O)N1CCCCC1` the inhibition was -3.5% (inactive).
In the case of `COc1ccc(C(=O)NCc2nnc(SCC(=O)Nc3cccc(OC)c3)o2)cc1`, the inhibition is reported as -4.41% (inactive).
In the case of `Cc1cccc(NC(=O)c2cccc(S(=O)(=O)N3CCCC3)c2)n1`, the inhibition is reported as -2.35% (inactive).
For `C=CCOC(=O)N1CCC2CC1c1cc(-c3ccc(OC)cc3)ccc12` (stereo not given), the inhibition was -1.31% (inactive).
With `COc1ccc(Nc2ncnc3sc(C)cc23)cc1` the inhibition was 0.276% (inactive).
With `CCN(CC)S(=O)(=O)c1cccc(NC(=O)c2ccc(S(=O)(=O)N3CCCC3)cc2)c1` the inhibition was -1.26% (inactive).
In the case of `O=C(Cn1c(-c2cscn2)nc2ccccc21)Nc1ccc(Cl)cc1`, the inhibition is reported as -17.7% (inactive).
`CN(O)C(=S)c1ccccc1` was tested, and the inhibition was -3.98% (inactive).
For `Cc1nn(C)c(Oc2ccccc2)c1[N+](=O)[O-]`, the inhibition was -1.91% (inactive).
`O=C(NCCc1ccccc1)c1cccc(NC(=O)c2ccccc2)c1` was tested, and the inhibition was -3.44% (inactive).
For `O=C(CSC(=S)N1CCCCC1)c1c(F)cccc1F`, the inhibition was 79.2% (active).
With `CCCCc1nnc(NC(=O)CS(=O)(=O)Cc2ccccc2)s1` the inhibition was 30.2% (active).
For `CC(=O)Oc1ccc(OC(C)=O)c2c1C1C=CC2CC1`, the inhibition was 3.2% (inactive).
With `CCOC(=O)C1=C(C)N(C[C@@H]2CC[C@@H](Cc3ccc(-c4ccccc4)cc3)O2)C(=O)NC1c1ccc([N+](=O)[O-])cc1` (stereo not given in full) the inhibition was -2.42% (inactive).
In the case of `CCOc1ccc(NC(=O)c2nc(SCC)ncc2Cl)cc1`, the inhibition is reported as -1.2% (inactive).
In the case of `CC(=O)c1ccc(NC(=O)C(C)OC(=O)c2ccc(NS(=O)(=O)c3ccc4[nH]c(=O)[nH]c4c3)cc2)cc1` (stereo not given), the inhibition is reported as -8.65% (inactive).
In the case of `COc1ccc(CCNc2nc(-c3cccc(NC(C)=O)c3)cs2)cc1OC`, the inhibition is reported as 57.3% (active).
`Cc1nc2ccc(NC(=O)c3cccc(S(=O)(=O)N4CCOCC4)c3)cc2s1` was tested, and the inhibition was -4.38% (inactive).
In the case of `C/C(=N/Nc1nc(-c2ccccc2)c(CC(=O)O)s1)c1ccccc1`, the inhibition is reported as 2.17% (inactive).
In the case of `Cc1ccc(C2(C)NC(=O)N(CC(=O)N3CC(=O)Nc4ccccc43)C2=O)cc1` (stereo not given), the inhibition is reported as -3.12% (inactive).
In the case of `COc1ccc(-c2ccc3c(c2)[C@@H]2C[C@H](N(C)S(=O)(=O)c4ccccc4)[C@H]([C@H](C)O)C(=O)N2CC3)cc1`, the inhibition is reported as -5.77% (inactive).
`Cc1cnc(NC(=O)c2ccccn2)s1` was tested, and the inhibition was 54.3% (active).
For `COCCNC(=O)C1CCN(S(=O)(=O)c2ccc3c(c2)OCCO3)CC1`, the inhibition was -1.23% (inactive).
With `O=C(CCc1ccc(S(=O)(=O)N2CCOCC2)cc1)NN=C1CCCCCCC1` the inhibition was -3.33% (inactive).
For `CCOC(=O)c1c(-c2ccccc2)csc1NC(=S)NC(=O)c1ccccc1`, the inhibition was -5.36% (inactive).
With `O=C(COC(=O)c1ccccn1)NNC(=O)c1ccc(Br)cc1` the inhibition was -0.344% (inactive).
In the case of `Cc1ccc(CS(=O)Cc2ccc(C(=O)N3CCOCC3)o2)cc1` (stereo not given), the inhibition is reported as 61.7% (active).
`O=c1c(Cl)c(NC2CC2)cnn1-c1ccccc1` was tested, and the inhibition was -0.978% (inactive).
In the case of `CC(C)(C)Nc1c(N)c(=O)oc2ccccc12`, the inhibition is reported as 3.5% (inactive).
In the case of `Nc1ncnc2c1ncn2[C@@H]1O[C@H](CNCc2cccn2-c2nccs2)[C@@H](O)[C@H]1O`, the inhibition is reported as -2.1% (inactive).
In the case of `CCO[C@@H]1OC(C(=O)N2CCOCC2)=C[C@H](C)[C@H]1CCCO`, the inhibition is reported as -0.99% (inactive).
In the case of `CCN(CC)S(=O)(=O)c1ccc(N2CCOCC2)c(C(=O)O)c1`, the inhibition is reported as -7.23% (inactive).
For `CCCCn1c(N)c(N(CCOC)C(=O)c2cccc(S(=O)(=O)N3CCCCC3)c2)c(=O)[nH]c1=O`, the inhibition was -4.58% (inactive).
`O=C(NC1CCCC1)C1CC(=O)N(c2ccc(F)cc2)C1` (stereo not given) was tested, and the inhibition was 53.1% (active).
With `COc1ccc(CNC(=O)C[C@H]2C[C@H](C(=O)N3CCOCC3)[C@@]3(CCC4CCCC4)c4[nH]c5ccc(Cl)cc5c4CCN3C2=O)cc1OC` the inhibition was -0.587% (inactive).
In the case of `O=C(COC(=O)COc1cccc(F)c1)NCC1CCCCC1`, the inhibition is reported as -0.678% (inactive).
`O=C(Nc1ccc(F)cc1)C(=O)c1cn(CC(=O)N2CCOCC2)c2ccccc12` was tested, and the inhibition was 45.3% (active).
For `C=CCNC(=S)N1CCN(CCN=Cc2c(C)[nH]n(-c3ccc([N+](=O)[O-])cc3)c2=O)CC1`, the inhibition was -1.05% (inactive).
In the case of `O=C(N/N=C/c1ccc(OC(=O)c2ccccc2Cl)cc1)c1ccc(O)cc1`, the inhibition is reported as -4.63% (inactive).
`CCOC(=O)c1c(NC(=S)NC(=O)c2ccco2)sc2c1CCCC2` was tested, and the inhibition was 58.9% (active).
For `COc1ccc(/C=C/c2noc(-c3ccccc3OC(C)=O)n2)cc1`, the inhibition was 87% (active).
For `COc1ccc(-c2noc(CCC(=O)N3CCN(c4cccc(C)c4)CC3)n2)cc1`, the inhibition was -3.56% (inactive).
`COC(=O)[C@]1(Cc2ccccc2)N[C@H](CN(C)S(=O)(=O)c2ccc(OC(F)(F)F)cc2)[C@@H]2C(=O)N(Cc3ccccc3)C(=O)[C@@H]21` was tested, and the inhibition was -5.9% (inactive).
In the case of `CCOc1ccc(S(=O)(=O)N2CCN(C(=O)c3oc4ccccc4c3C)CC2)cc1`, the inhibition is reported as 2.11% (inactive).
In the case of `O=C(NCCc1c[nH]c2ccc(Cl)cc12)c1ccc([N+](=O)[O-])cc1`, the inhibition is reported as -7.41% (inactive).
`O=[N+]([O-])c1cccc(C=NN=Cc2ccccc2O)c1` was tested, and the inhibition was 6.22% (inactive).
For `COc1ccc(S(=O)(=O)N2CCOCC2)cc1NC(=O)c1ccc(OCC(C)C)c(OC)c1`, the inhibition was -4% (inactive).
For `O=C1CC2(CCCC2)C(=O)N1CN1CCN(S(=O)(=O)c2ccc(F)cc2F)CC1`, the inhibition was -4.29% (inactive).
With `O=C(Nc1ccc(S(=O)(=O)N2CCOCC2)cc1)C1CCN(S(=O)(=O)c2ccc(Cl)cc2)CC1` the inhibition was -10.9% (inactive).
`CN(C)C(=S)N=c1ssc(=S)n1Cc1ccco1` was tested, and the inhibition was -2.26% (inactive).
In the case of `COc1ccccc1-n1nnnc1S(=O)(=O)Cc1ccc(Cl)cc1`, the inhibition is reported as 95.3% (active).
`O=C(CNCCO)NC12CC3CC(CC(C3)C1)C2` was tested, and the inhibition was 40.5% (active).
With `COC(=O)c1ccc(NC(=O)Nc2ccc(C)cc2)cc1` the inhibition was -0.88% (inactive).
`O=C(CNC(=O)c1ccccc1F)c1ccc(Br)cc1` was tested, and the inhibition was 57.3% (active).
`CC(OC(=O)CCCOc1ccccc1)C(=O)Nc1ccc(Cl)cn1` (stereo not given) was tested, and the inhibition was -3.1% (inactive).
